Test results taken from PubChem BioAssay AID449768 (Vanderbilt High Throughput Screening Facility, 2010).
In all, about 110,000 compounds went through this assay and about 1,400 (1.3%) were called active.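 The calls were made as follows: active = Z score or B-score, a plate-position-corrected score, falls beyond the plate's 99.7% confidence bounds, in either direction; inactive = both scores lie inside the 99.7% bounds.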 For the sample, actives were picked, then their nearest neighbours and some compounds at random.

molecular target: Sodium-dependent dopamine transporter (Homo sapiens) (UniProt Q01959); assay: changed hDAT dopamine uptake under cocaine IC80, either direction, primary screen, cocaine antagonist project, cell-based, LLC-PK1 hDAT, [14C]-dopamine uptake, MLSMR (AID 449768); conditions: LLC-PK1 hDAT cells, [14C]-dopamine uptake with cocaine IC80; at 10 µM; actives deviate in either direction;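 also: scored against the spread of the other compound wells on the same plate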
Sequence (Q01959 whole entry, looked up): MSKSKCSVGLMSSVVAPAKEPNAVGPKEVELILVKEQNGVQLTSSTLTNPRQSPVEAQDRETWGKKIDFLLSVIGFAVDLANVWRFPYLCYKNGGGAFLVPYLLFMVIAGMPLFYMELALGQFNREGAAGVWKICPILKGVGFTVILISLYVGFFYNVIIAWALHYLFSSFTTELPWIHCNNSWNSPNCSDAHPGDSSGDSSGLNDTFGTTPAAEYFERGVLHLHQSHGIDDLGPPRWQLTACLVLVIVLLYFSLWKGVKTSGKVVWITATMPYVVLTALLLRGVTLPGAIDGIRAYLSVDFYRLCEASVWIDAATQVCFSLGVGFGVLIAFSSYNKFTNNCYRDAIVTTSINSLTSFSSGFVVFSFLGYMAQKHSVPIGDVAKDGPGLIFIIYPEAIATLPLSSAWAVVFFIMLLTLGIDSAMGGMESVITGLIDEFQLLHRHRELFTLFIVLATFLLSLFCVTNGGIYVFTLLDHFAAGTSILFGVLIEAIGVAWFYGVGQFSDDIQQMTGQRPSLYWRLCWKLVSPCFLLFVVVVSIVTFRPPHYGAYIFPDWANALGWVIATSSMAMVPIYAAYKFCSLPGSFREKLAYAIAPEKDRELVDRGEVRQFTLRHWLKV

B-score, active:
CCOC(=O)CNC(=O)CSc1nc2cccnc2n1CC -8.17, Cc1nnc(NC(=O)CCCOc2ccccc2)s1 -9.48, Cc1cc(N2CCN(S(=O)(=O)c3ccc(C)c(C)c3)CC2)c2ccccc2n1 3.23, CC(=O)Nc1nonc1-c1nc2ccccc2n1Cc1ccccn1 3.49, O=C(CCCN1C(=O)c2cccc3cccc(c23)C1=O)N1CCN(Cc2ccc3c(c2)OCO3)CC1 3.8, Nc1nnc(SCCN2C(=O)c3ccccc3S2(=O)=O)s1 2.06, CC(=O)c1ccc(NC(=O)N[C@@H](Cc2ccccc2)C(=O)O)cc1 3.14, O=C(Cc1cccc2ccccc12)Nc1ccc2oc(-c3ccccc3)nc2c1 -7.38, O=C(Cn1cnc2c(nnn2Cc2ccc(F)cc2)c1=O)NCc1ccc2c(c1)OCO2 -8.17, COC(=O)C1(S(=O)(=O)C2(C(=O)OC)CCCC2)CCCC1 -2.03, COc1cc(C2C(C(=O)c3ccc(C)o3)=C(O)C(=O)N2CCc2ccccc2)ccc1O (stereo not drawn) -5.4

B-score, inactive:
COc1ccc(CCNC(=O)CCCCn2c(=O)[nH]c3ccccc3c2=O)cc1OC 0.579, CCCOc1ccc(C2C(C(=O)c3ccc(C)o3)=C(O)C(=O)N2CCCn2ccnc2)cc1 (stereo not drawn) 0.735, O=C(Nc1cccc(-c2nc3ncccc3o2)c1)c1ccco1 0.346, Cc1nc(SCC(=O)N2CCc3ccccc3C2)c2c(C)c(C)sc2n1 2.48, CCN1C(=O)N[C@@H](c2ccccc2)C(C(=O)OC)=C1C -0.748, Cc1ccc(-c2cc(=O)c3ccc(F)cc3[nH]2)cc1 0.343, C#CCNC(=O)[C@H](Cc1ccc(C(=O)c2ccccc2)cc1)NC(=O)OC(C)(C)C -0.105, COc1ccc(N2CCN(C(=O)CCc3nc(-c4ccc(C)cc4)no3)CC2)cc1 0.227, COc1ccccc1C1=CC(=O)CCC1 -0.483, COCCN1C(=O)N[C@@H](c2ccccc2)C(C(=O)OC)=C1C -0.275, C=CCOC(=O)C1=C[C@H](c2ccc(Br)cc2)C[C@H](OCCCCO)O1 -0.239, COc1ccc(F)cc1S(=O)(=O)Nc1ccc2c(c1)OCO2 -0.037, CC(N)C12CC3CC(CC(O)(C3)C1)C2 (stereo not drawn) -0.549, CCCCN1C(N)=NC[C@@H]1Cc1ccccc1 -0.466, N/C(=N\OC(=O)Nc1ccc(Cl)c(Cl)c1)c1ncc(C(F)(F)F)cc1Cl 0.438, O=C(Nc1cccc2ccccc12)N1CCN(Cc2ccc3c(c2)OCO3)CC1 0.465, COC(=O)c1ccccc1NC(=O)c1ccccc1NS(C)(=O)=O 0.686, Cc1ccc(NC(=S)NCCN2CCOCC2)cc1 -0.206, COc1ccc(S(=O)(=O)N2CCC(C(=O)N3CCc4ccccc4C3)CC2)cc1OC 0.19, Nc1nonc1-c1nc2ccccc2n1Cc1ccc(F)cc1 -0.103, CC[C@H](C)[C@@H](C(=O)N1CCNCC1)n1cc([C@@H](N)Cc2ccc(O)cc2)nn1 0.00778, FC(F)(F)c1nnc2sc(-c3ccco3)nn12 -0.943, CC/C=C/C(=O)N1CC2(CC(c3cccc(NC(=O)CC)c3)=NO2)C[C@H]1C(N)=O (stereo partly drawn) 0.271, CCO[C@@H]1OC(C(=O)NC2CC2)=C[C@H](C)[C@H]1CCCO 0.173, Cc1ccc(NC(=O)CN2CCc3ccccc3C2)cc1 -0.0113, COC(=O)C1=C(C)Nc2ncnn2C1c1cccnc1 (stereo not drawn) 0.0386, COc1ccc(N2C(=O)C3CCCN3C2c2cc(OC)c(OC)cc2OC)cc1 (stereo not drawn) -1.27, Cc1c(C(=O)CN2CCOCC2)[nH]c2ccccc12 -1.19, CC(C)NC(=O)NCCCCCCS(C)=O (stereo not drawn) 0.321, CC(=O)Nc1ccc(NC(=O)CSCc2cnn(-c3ccccc3)c2-n2cccc2)cc1 0.28, COC(C[C@H](O)CC(=O)COCc1ccccc1)OC -0.106, CCOC(=O)N1CCN(C(=O)c2ccc3c(c2)N(Cc2ccc(C)cc2)CCS3)CC1 0.333, O=C(NCc1ccccc1)C1=C[C@@H](c2ccccc2)C[C@@H](OCCCCO)O1 0.736, COc1ccc(C2/C=C\CN(CC(C)C)CC(=O)N2Cc2ccc(F)cc2)cc1 (stereo not drawn) -0.0164, COc1ccc(-c2nc3c(s2)CCc2onc(-c4ccc(Br)cc4)c2-3)cc1 -0.269, CCOC(=O)c1sc(NC(=O)CSc2nc3c(c(=O)n2-c2ccccc2)SCC3)c(C(=O)OCC)c1C 0.723, COC(=O)[C@H](Cc1ccccc1)NC(=O)Nc1ccc(S(N)(=O)=O)cc1 0.0225, C=CCNC(=O)c1ccc2c3n(nc2c1)-c1ccc(C)cc1CO3 -0.154, C1=C(CCNc2ncnc3c2cnn3-c2ccccc2)CCCC1 1.22, COc1ccc(C#Cc2c(-c3ccc(OC)cc3)oc3ccc(-c4ccc5c(c4)OCO5)cc23)cc1 0.0246, CCO[C@@H]1OC(C(N)=O)=C[C@H](c2ccc(Br)cc2)[C@H]1CCCO -0.185, COC(=O)C1=C[C@@H](C(=O)OC)[C@@H]2C3=C(C(=O)[C@]2(C)NC(=O)c2ccccc2)[C@H](C)n2c(=O)n(C)c(=O)n2[C@@H]3C1 -0.415
